# According to PubChem BioAssay (Tox21):
# Values without a mark were called inactive. Results filed as inconclusive are left out. Where a call stands in place of a potency, no number is given. The source made the active and inactive calls. Unless noted, calls follow the shape of the dose curve; as a rule, active = well fitted curve in the direction sought with a large enough effect in the repeat runs; inconclusive = weak or mixed curves; inactive = no such curve, though single readings can be large; an effect the other way counts as inactive or inconclusive.
# What was measured:
# [1] = qHTS assay to identify small molecule antagonists of the estrogen receptor alpha (ER-alpha) signaling pathway using the BG1 cell line in the presence of 0.1 nM 17-beta-estradiol - cell viability counter screen (AID 1259241); also: nearly all actives have a fitted effect of over 40% in size
# Summary of the method: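 VM7Luc4E2 cells (endogenous ER-alpha, 4×ERE-luciferase), hormone-starved 5 days in charcoal-stripped FBS, were treated with compounds plus 0.1 nM 17beta-estradiol for 22 hr at 37C; viability read in same wells as CellTiter-Fluor live-cell protease fluorescence.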
# [2] = qHTS assay to identify small molecule antagonists of the androgen receptor (AR) signaling pathway using the MDA cell line in the presence of 0.5 nM R1881 - cell viability counter screen (AID 1259242); also: nearly all actives have a fitted effect of over 45% in size
# Summary of the method: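 Concentration-response screen of compounds for toxicity in MDA-kb2 reporter cells: 16 hr at 37C with 0.5 nM R1881, endpoint live-cell protease fluorescence measured in the reporter wells.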
# [3] = target: Estrogen receptor (Homo sapiens) (UniProt P03372); test: qHTS assay to identify small molecule antagonists of the estrogen receptor alpha (ER-alpha) signaling pathway using the BG1 cell line in the presence of 0.1 nM 17-beta-estradiol (AID 1259244); also: nearly all actives have a fitted effect of over 50% in size
# Chain of Estrogen receptor (Homo sapiens) (P03372 whole entry, looked up): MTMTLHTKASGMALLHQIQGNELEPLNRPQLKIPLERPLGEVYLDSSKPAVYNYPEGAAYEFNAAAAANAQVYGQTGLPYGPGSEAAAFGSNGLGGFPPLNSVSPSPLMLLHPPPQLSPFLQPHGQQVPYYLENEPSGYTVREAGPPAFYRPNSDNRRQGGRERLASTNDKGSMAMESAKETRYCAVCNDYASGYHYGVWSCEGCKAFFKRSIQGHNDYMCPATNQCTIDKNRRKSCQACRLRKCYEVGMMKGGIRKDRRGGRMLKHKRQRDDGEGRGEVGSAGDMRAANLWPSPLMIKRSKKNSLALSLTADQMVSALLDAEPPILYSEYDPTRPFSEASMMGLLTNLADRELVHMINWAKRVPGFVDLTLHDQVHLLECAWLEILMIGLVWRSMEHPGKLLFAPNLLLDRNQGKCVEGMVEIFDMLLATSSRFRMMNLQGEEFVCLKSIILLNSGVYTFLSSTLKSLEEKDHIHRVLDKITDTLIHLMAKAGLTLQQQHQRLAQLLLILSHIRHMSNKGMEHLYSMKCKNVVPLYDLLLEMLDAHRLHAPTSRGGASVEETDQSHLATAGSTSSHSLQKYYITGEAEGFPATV
# Summary of the method: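 Compounds were tested against 0.1 nM (final) 17beta-estradiol in VM7Luc4E2 cells, which express full-length ER-alpha and an ERE-luciferase reporter; luminescence was recorded following 22 h exposure.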
# [4] = qHTS assay to identify small molecule phospholipidosis (PLD) inducers (AID 1259344; active = well fitted curve in the direction sought with a large enough effect; an effect the other way counts as inactive or inconclusive)
# Summary of the method: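 After 4 h attachment on collagen I, HepG2 cells were dosed with compound alongside LipidTOX Red, kept 24 h at 37 C, fixed, and imaged for lamellar phospholipid pits.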
# [5] = qHTS assay to identify small molecule HDAC inhibitors (AID 1259364);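 also: wild-type HCT-116 cells with endogenous class I/II HDAC activity; top concentration of the series differs between compounds; nearly all actives have a fitted effect of over 45% in size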
# Summary of the method: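 Screening used wild-type human colon HCT-116 cells incubated overnight, dosed with compounds for 2 hours, and assayed with a homogeneous luminogenic HDAC I/II reagent for 30 minutes at room temperature.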
# [6] = qHTS assay to identify small molecule HDAC inhibitors - cell viability counter screen (AID 1259365); also: series mostly up to about 92 µM; nearly all actives have a fitted effect of over 50% in size
# Summary of the method: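 Wild-type HCT-116 cells were seeded at 1,500 per well, incubated overnight at 37 C, then exposed to compounds in DMSO for 2hr. Viability was read by CellTiter-Glo luminescence after 30min at room temperature.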
# [7] = qHTS assay to identify small molecule agonists of the sonic hedgehog signaling (Shh) pathway - cell viability counter screen (AID 1259366); also: nearly all actives have a fitted effect of over 50% in size
# Summary of the method: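 NIH/3T3-derived 3T3 Gli1-Luc cells (stable Gli1-responsive firefly luciferase reporter) were seeded, rested 4 hr at 37 C/5% CO2, then exposed to compounds in DMSO for 24 hr; viability was read by CellTiter-Fluor fluorescence in the same wells.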
# [8] = qHTS assay to identify small molecule antagonists of the sonic hedgehog signaling (Shh) pathway - cell viability counter screen (AID 1259367); also: nearly all actives have a fitted effect of over 55% in size
# Summary of the method: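 Conditioned medium drove Shh signaling in 3T3 Gli1-Luc cells exposed to compounds at 37C and 5% CO2. Viability was determined from CellTiter-Fluor fluorescence, with reagent incubated 1 hr after 23 hr of treatment.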
# [9] = qHTS assay to identify small molecule agonists of the sonic hedgehog signaling (Shh) pathway (AID 1259368; calls by dose curve; also: series mostly up to about 92 µM; nearly all actives have a fitted effect of over 15% in size)
# Summary of the method: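 Hedgehog pathway agonism scored by increased firefly luciferase luminescence in 3T3Gli1-Luc cells treated 24 hr at 37 C; detection used a 30 min room-temperature reagent incubation.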
# [10] = qHTS assay to identify small molecule antagonists of the sonic hedgehog signaling (Shh) pathway (AID 1259369; calls by dose curve; also: nearly all actives have a fitted effect of over 45% in size)
# Summary of the method: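 NIH/3T3 stable Gli1-Luc clone, 2,000 cells/well, 4hr settle; cpd + conditioned medium 24hr; Luc reagent 30min RT; luminescence.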
# [11] = target: Estrogen receptor beta (Homo sapiens) (UniProt Q92731); test: qHTS assay to identify small molecule agonists of the estrogen receptor beta (ER-beta) signaling pathway (AID 1259377; active = well fitted activation curve with a large enough effect in the signal ratio in the repeat runs, not every such curve was filed as active; the % refers to the signal ratio)
# Chain of Estrogen receptor beta (Homo sapiens) (Q92731 whole entry, looked up): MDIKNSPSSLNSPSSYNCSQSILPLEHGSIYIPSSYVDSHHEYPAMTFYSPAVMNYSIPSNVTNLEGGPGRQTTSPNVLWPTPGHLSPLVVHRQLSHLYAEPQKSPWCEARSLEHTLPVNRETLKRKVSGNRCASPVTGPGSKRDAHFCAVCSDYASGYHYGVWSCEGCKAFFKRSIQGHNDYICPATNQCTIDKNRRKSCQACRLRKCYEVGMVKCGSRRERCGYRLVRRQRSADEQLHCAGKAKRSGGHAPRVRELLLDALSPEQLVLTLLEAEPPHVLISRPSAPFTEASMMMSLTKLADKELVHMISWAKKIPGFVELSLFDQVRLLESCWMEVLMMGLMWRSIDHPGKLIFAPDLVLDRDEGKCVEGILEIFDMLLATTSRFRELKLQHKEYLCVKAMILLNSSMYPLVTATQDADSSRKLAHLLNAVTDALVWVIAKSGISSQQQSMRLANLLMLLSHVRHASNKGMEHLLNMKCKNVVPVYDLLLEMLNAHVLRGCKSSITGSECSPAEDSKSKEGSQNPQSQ
# Summary of the method: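 ER-beta-UAS-bla HEK293T (GripTite) cells carrying a UAS-driven beta-lactamase reporter, in medium with 2% charcoal-stripped FBS, were exposed to compounds for 16 hr at 37C; LiveBLAzer B/G FRET substrate was then added and fluorescence read after 2 hours at room temperature.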
# [12] = target: Estrogen receptor beta (Homo sapiens) (UniProt Q92731); test: qHTS assay to identify small molecule antagonists of the estrogen receptor beta (ER-beta) signaling pathway (AID 1259378; active = well fitted inhibition curve with a large enough effect in the signal ratio in the repeat runs, not every such curve was filed as active; the % refers to the signal ratio)
# Summary of the method: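 ER-beta-UAS-bla HEK293T (GripTite) cells in 2% charcoal-stripped FBS medium were preincubated 6 hr at 37C, dosed with compound, then stimulated with 1 nM E2 (final) for 16 hr; beta-lactamase reporter read by B/G FRET fluorescence after 2 hr substrate loading.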
# [13] = qHTS assay to identify small molecule agonists of the androgen receptor (AR) signaling pathway in the presence of an antagonist - cell viability counter screen (AID 1259379);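 also: MDA-kb2 human breast cancer cells carrying an MMTV luciferase reporter; series mostly up to about 92 µM; nearly all actives have a fitted effect of over 25% in size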
# Summary of the method: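 MDA-kb2 viability measured by CellTiter-Fluor fluorescence in the same wells as the luciferase signal; nilutamide 3.0uM final; 15-point compound titration; 16 hr at 37C.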
# [14] = qHTS assay to identify small molecule agonists of the estrogen receptor beta (ER-beta) signaling pathway - cell viability counter screen (AID 1259380); also: nearly all actives have a fitted effect of over 30% in size; also: potency is read from the fitted curve at half-maximal effect
# Summary of the method: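 Measured: luminescence from CellTiter-Glo after 30 min at room temperature, added to wells already read for the LiveBLAzer FRET reporter (2 hr substrate); ER-beta-UAS-bla HEK293T cells had 16 hr compound treatment at 37C, 5% CO2.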
# [15] = qHTS assay to identify small molecule antagonists of the estrogen receptor beta (ER-beta) signaling pathway - cell viability counter screen (AID 1259382); also: series mostly up to about 92 µM; nearly all actives have a fitted effect of over 55% in size
# Summary of the method: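 Readout: luminescence, CellTiter-Glo, same wells as bla assay. System: ER-beta-UAS-bla GripTite HEK293T, 2% charcoal-stripped FBS. Exposure: compounds plus 1nM 17-beta-estradiol, 16 hr, 37C.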
# [16] = target: Estrogen receptor (Homo sapiens) (UniProt P03372); test: qHTS assay to identify small molecule agonists of the estrogen receptor alpha (ER-alpha) signaling pathway in the presence of an antagonist (AID 1259383; calls by dose curve; also: nearly all actives have a fitted effect of over 15% in size; also: potency is read from the fitted curve at half-maximal effect; as to activation: top concentration of the series differs between compounds)
# Summary of the method: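 Quantitative HTS confirmation: compounds titrated at 15 concentrations onto estrogen-deprived VM7Luc4E2 cells carrying a four-ERE luciferase construct, with ICI-182,780 present at 10.0nM final. Signal is luminescence after 22hr exposure.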
# [17] = qHTS assay to identify small molecule agonists or antagonists of the thyroid stimulating hormone receptor (TSHR) signaling pathway - wild type cell line counter screen (AID 1259384; calls by dose curve)
# Summary of the method: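 Wild-type HEK293 cells were plated 18 h at 37 C/5% CO2, pin-dosed with compound plus Ro20-1724 medium, held 30 min at room temperature, then given cAMP-d2 and anti-cAMP-cryptate; fluorescence was read after 1 h. Fifteen concentrations, triplicate.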
# [18] = target: Thyrotropin receptor (Homo sapiens) (UniProt P16473); test: qHTS assay to identify small molecule antagonists of the thyroid stimulating hormone receptor (TSHR) signaling pathway (AID 1259385; calls by dose curve; also: nearly all actives have a fitted effect of over 20% in size)
# Chain of Thyrotropin receptor (Homo sapiens) (P16473 whole entry, looked up): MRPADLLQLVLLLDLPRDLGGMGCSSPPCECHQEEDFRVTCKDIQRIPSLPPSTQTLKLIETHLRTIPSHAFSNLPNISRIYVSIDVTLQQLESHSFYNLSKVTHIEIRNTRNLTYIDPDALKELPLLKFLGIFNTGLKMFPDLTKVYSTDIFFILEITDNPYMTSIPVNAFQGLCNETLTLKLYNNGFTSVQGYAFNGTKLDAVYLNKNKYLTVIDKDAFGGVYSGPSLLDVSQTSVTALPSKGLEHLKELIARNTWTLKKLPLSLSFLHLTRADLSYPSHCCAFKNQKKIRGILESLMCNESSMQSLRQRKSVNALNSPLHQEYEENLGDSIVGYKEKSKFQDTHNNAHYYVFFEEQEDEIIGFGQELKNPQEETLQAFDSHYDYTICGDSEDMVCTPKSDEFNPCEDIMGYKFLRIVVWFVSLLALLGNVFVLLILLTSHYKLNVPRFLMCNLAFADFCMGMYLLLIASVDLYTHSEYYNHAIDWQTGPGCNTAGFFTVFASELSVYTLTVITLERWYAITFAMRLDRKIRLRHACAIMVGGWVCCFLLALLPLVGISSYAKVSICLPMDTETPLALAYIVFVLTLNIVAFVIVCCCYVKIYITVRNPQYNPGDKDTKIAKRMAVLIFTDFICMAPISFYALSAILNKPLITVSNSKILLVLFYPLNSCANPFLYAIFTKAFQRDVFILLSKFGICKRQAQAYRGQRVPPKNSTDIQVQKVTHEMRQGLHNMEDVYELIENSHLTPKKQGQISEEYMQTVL
# Summary of the method: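 TSHR-HEK293 cells were plated and held 18 h at 37C/5% CO2, then given compound plus Ro20-1724 and stimulated with TSH at 1.5 ng/mL final. After 30 min at room temperature, cAMP was detected with cAMP-d2/anti-cAMP-cryptate (1 h) by fluorescence.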
# [19] = target: Androgen receptor (Homo sapiens) (UniProt P10275); test: qHTS assay to identify small molecule antagonists of the androgen receptor (AR) signaling pathway using the MDA cell line in the presence of 0.5 nM R1881 (AID 1259243); also: nearly all actives have a fitted effect of over 50% in size
# Chain of Androgen receptor (Homo sapiens) (P10275 whole entry, looked up): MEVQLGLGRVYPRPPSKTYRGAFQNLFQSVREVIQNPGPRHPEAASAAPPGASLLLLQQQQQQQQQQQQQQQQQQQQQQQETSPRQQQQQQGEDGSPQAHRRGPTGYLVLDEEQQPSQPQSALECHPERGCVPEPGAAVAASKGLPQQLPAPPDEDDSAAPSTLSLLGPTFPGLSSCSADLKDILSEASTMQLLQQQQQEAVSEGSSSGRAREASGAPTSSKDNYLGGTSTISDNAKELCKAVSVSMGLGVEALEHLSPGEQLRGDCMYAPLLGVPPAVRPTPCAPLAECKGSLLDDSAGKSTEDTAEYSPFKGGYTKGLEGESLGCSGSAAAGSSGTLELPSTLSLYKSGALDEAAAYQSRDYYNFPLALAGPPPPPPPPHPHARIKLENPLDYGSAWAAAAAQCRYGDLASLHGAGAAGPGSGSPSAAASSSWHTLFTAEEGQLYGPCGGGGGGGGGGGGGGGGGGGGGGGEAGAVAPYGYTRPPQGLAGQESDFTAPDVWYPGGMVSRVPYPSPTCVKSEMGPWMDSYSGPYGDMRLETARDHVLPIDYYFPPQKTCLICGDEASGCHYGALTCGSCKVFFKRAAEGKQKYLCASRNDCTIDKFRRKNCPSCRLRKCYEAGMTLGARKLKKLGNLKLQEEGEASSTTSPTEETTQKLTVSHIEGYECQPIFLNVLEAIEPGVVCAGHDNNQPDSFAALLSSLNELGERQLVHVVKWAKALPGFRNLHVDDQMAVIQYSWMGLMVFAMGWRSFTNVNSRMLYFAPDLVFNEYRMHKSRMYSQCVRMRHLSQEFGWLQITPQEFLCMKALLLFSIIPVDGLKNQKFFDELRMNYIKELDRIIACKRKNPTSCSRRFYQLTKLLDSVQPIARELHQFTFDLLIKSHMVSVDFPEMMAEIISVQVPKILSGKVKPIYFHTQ
# Summary of the method: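 With R1881 held at 0.5 nM (final), compound effects on MMTV-luciferase expression in MDA-kb2 cells were scored by luminescence after a 16 hr, 37C incubation.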
# [20] = target: Androgen receptor (Homo sapiens) (UniProt P10275); test: qHTS assay to identify small molecule agonists of the androgen receptor (AR) signaling pathway in the presence of an antagonist (AID 1259381; calls by dose curve; also: nearly all actives have a fitted effect of over 15% in size; also: potency is read from the fitted curve at half-maximal effect)
# Summary of the method: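 Luminescent ONE-Glo read, 30min at room temperature, follows 16hr compound exposure (15 concentrations) of MDA-kb2 cells at 37C, 0% CO2, with nilutamide added at 3.0uM final.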
SMILES,outcome [1],outcome [2],Potency [3],outcome [4],Potency [5],outcome [6],Potency [7],Potency [8],outcome [9],Potency [10],outcome [11],Potency [12],Potency [13],Potency [14],Potency [15],Potency [16],Potency [17],Potency [18],Potency [19],Potency [20]
COP(=S)(OC)Oc1ccc(S(N)(=O)=O)cc1,inactive,inactive,inactive,inactive,inactive,inactive,inactive,inactive,inactive,inactive,inactive,inactive,inactive,inactive,inactive,inactive,inactive,inactive,–,–
C#CCN1C(=O)COc2cc(F)c(N3C(=O)C4=C(CCCC4)C3=O)cc21,inactive,inactive,inactive,–,inactive,–,inactive,inactive,inactive,–,inactive,–,inactive,–,inactive,inactive,inactive,inactive,inactive,inactive
COC(=O)c1c(C(F)F)nc(C(F)(F)F)c(C2=NCCS2)c1CC(C)C,inactive,inactive,inactive,–,inactive,inactive,inactive,inactive,inactive,inactive,inactive,inactive,inactive,inactive,inactive,inactive,inactive,inactive,–,inactive
CCOC(=O)/C=C(C)/C=C/C[C@@H](C)CCCC(C)C,inactive,inactive,inactive,inactive,inactive,inactive,inactive,inactive,inactive,–,inactive,–,inactive,43.3 µM (active),–,inactive,–,–,–,–
C#C[C@]1(O)C=C[C@H]2[C@@H]3CCC4=CC(=O)CC[C@@H]4[C@H]3CC[C@@]21CC,inactive,inactive,inactive,inactive,inactive,inactive,inactive,inactive,–,–,inactive,–,inactive,–,inactive,3.35 µM (active),inactive,inactive,–,133 nM (active)
CCOC(=O)C1(c2ccccc2)CCN(CCc2ccc(N)cc2)CC1,inactive,inactive,inactive,–,inactive,inactive,inactive,inactive,–,inactive,–,inactive,inactive,–,inactive,inactive,inactive,inactive,inactive,inactive
COC(=O)C1=CCCN(C)C1,inactive,inactive,inactive,inactive,inactive,–,inactive,inactive,–,–,inactive,inactive,inactive,–,inactive,inactive,inactive,inactive,–,–
CCN(CC)C(C)C(=O)c1ccccc1 (stereo unspecified),inactive,inactive,inactive,inactive,inactive,inactive,inactive,inactive,inactive,inactive,–,–,inactive,inactive,–,inactive,inactive,inactive,inactive,inactive
